This is an account of results in PubChem BioAssay (NCATS).

A short description of experiment [1]: Drug repurposing screens with cells derived from glioblastoma tumor samples (AID 1345199). For activity, negative = cell killing: % is set by controls: 0 for no effect and ±100 for the full control effect. Note: nearly all actives have a fitted effect of over 40% in size. Note: potency is the fitted concentration of half-maximal effect. The settings on record: GBM patient neurospheres viability, ATP luminescence, 48 h. In a few lines:
(§1)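 Four patient lines of CD133+ GBM neurospheres were screened at several concentrations; hits were retested in those lines plus three slower-growing GBM lines, using 48-hour treatment and ATP-based viability.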

The test system of another experiment is astro (control astrocytes). The description is as above. To be noted: viability, ATP luminescence, 48 h; series mostly up to 45.9 µM. The method in brief:
as §1

In experiment [2] the target is Nuclear receptor subfamily 1 group I member 2 (Rattus norvegicus) (UniProt Q9R1A7). Kind of experiment: qHTS assay for small molecule activators of the rat pregnane X receptor (rPXR) signaling pathway (AID 651751; call rule not given here; note: 0% is about no effect). To be noted: rPXR reporter cells, luciferase (One-Glo), 24 h. (In general: qHTS replaces the single test concentration by a dilution series.)
Experiment [3] is described as follows: qHTS assay for small molecule activators of the human pregnane X receptor (PXR) signaling pathway (AID 720659; call rule not given here; note: 0% is about no effect). To be noted: DPX-2 HepG2 CYP3A4-luciferase, 24 h; series mostly up to 92.3 µM.
The mark [4] stands for this setting: at 45.9 µM (top of the series), tumour line B.
[5] abbreviates: at 45.9 µM (top of the series), tumour line D.
Where [6] appears, read: at 46 µM (top of the series), tumour line A.
[7] abbreviates: at 46.1 µM (top of the series), tumour line C.
The mark [8] stands for this setting: at 20 µM (top of the series), tumour line C.
The mark [9] stands for this setting: at 21.2 µM (top of the series), tumour line B.
Setting [10] is: at 21.2 µM (top of the series), tumour line D.

Values without a mark were called inactive. Results filed as inconclusive are left out. Activity calls are given as the source filed them. Unless noted, calls come from the whole dose curve; as a rule, active = well fitted inhibition curve with a large enough effect; inconclusive = small, poorly fitted or top-dose-only effect; inactive = flat fitted curve, though single readings scatter.

Chain of Nuclear receptor subfamily 1 group I member 2 (Rattus norvegicus) (Q9R1A7 whole entry, looked up): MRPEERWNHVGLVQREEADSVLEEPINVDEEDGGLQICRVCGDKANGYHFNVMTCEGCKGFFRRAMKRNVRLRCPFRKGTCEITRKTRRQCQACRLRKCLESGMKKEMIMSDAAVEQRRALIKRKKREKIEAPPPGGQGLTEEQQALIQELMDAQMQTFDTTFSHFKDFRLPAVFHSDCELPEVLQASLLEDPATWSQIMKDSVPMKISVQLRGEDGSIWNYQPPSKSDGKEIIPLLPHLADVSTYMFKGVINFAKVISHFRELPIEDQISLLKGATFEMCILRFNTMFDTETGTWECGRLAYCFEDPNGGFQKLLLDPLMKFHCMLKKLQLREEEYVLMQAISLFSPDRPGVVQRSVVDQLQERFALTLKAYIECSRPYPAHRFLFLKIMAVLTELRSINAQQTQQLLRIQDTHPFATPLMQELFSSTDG

Consider `O=C1C(c2[nH]c3ccccc3c2O)=Nc2ccccc21`, for which the activity, negative = cell killing is -10% in experiment [1] (setting [4]), -9.74% in experiment [1] (setting [5]), -34.1% in experiment [1] (setting [6]) and -13.3% in experiment [1] (setting [7]). Moreover, the outcome (in the experiment with astro; in experiment [3]) was inactive. For the same molecule, the max response in experiment [2] is 2.85%.
For the molecule `O=C1c2ccccc2S(=O)(=O)N1CCCCN1CCN(c2ncccn2)CC1`, the activity, negative = cell killing in experiment [1] (setting [4]) is 1.94%; in experiment [1] (setting [5]) it was -19.1%; in experiment [1] (setting [7]), -25.2%. Further, the outcome in the experiment with astro was inactive.
Consider `O[C@@H]1CO[C@H]2[C@@H]1OC[C@@H]2O`, for which the activity, negative = cell killing in experiment [1] (setting [4]) was -8.03%; in experiment [1] (setting [5]), 1.68%; in experiment [1] (setting [7]), -10.9%. For the same molecule, the molecule was called inactive in the experiment on astro.
On to `Cc1c(C(=O)NCCO)[n+](=O)c2ccccc2n1[O-]`, for which the activity, negative = cell killing in experiment [1] (setting [4]) was -6.85%; in experiment [1] (setting [5]) it was -27.6%; in experiment [1] (setting [6]) it was -29.3%; in experiment [1] (setting [7]) it was -6.62%. Further, the molecule was called inactive (in the experiment with astro; in experiment [3]). Besides, in experiment [2], the max response is 1.89%.
In the case of `C=CCNC(N)=S`, the activity, negative = cell killing in experiment [1] (setting [4]) was -3.35%; in experiment [1] (setting [5]) it was -8.91%; in experiment [1] (setting [6]), -13.7%; in experiment [1] (setting [7]), -3.97%. For the same molecule, the result (in the experiment on astro; in experiment [3]) was inactive. Also, in experiment [2], the max response was -5.15%.
Consider `C=CCOc1ccccc1OCC(O)CNC(C)C` (stereo not drawn), for which the activity, negative = cell killing was -4.31% in experiment [1] (setting [8]), 1.37% in experiment [1] (setting [9]) and -11.5% in experiment [1] (setting [10]). In addition, in the experiment on astro, the result was inactive.
For the molecule `CC(=O)SC[C@@H](Cc1ccccc1)C(=O)NCC(=O)OCc1ccccc1`, the activity, negative = cell killing in experiment [1] (setting [8]) was 2.42%; in experiment [1] (setting [9]), -12.3%; in experiment [1] (setting [10]) it was -8.77%. Besides, the call with astro was inactive.
Turning to `CCCCCC(N)=O`, the activity, negative = cell killing in experiment [1] (setting [4]) is -6.65%; in experiment [1] (setting [5]), -23.8%; in experiment [1] (setting [6]), -18.7%; in experiment [1] (setting [7]), -14.8%. In addition, the outcome (with astro; in experiment [3]) was inactive. For the same molecule, in experiment [2], the max response was 8.83%.
For the molecule `Cc1cc(-n2nc3ccc(Cl)cc3n2)c(O)c(C(C)(C)C)c1`, the values for the activity, negative = cell killing in experiment [1] (setting [4]) and in experiment [1] (setting [5]) were -1.32% and -14.3%, respectively. For the same molecule, the Potency in experiment [1] (tumour line A) was 7.94 µM (active). Besides, the call in the experiment on astro was inactive.
